# In the supplement of paper PMC8728848:
# The entries come from a sample that favours the strongest signals as a whole.
# B1: LlpA (Burkholderia cenocepacia) (protein)
# chain: MGSSHHHHHHSSGLVPRGSHKILGSNETLSAGNVVYSDNGQYHLAMQTDGNLVVYGPTGAVWQSQTSGSGGNRAVMQGDGNLVIYRADNTAAWSSKTAHPGAFLAVQDDGNVVIYWPRPAWASNTSDPATQQSAESKYLASGSTMSAGQTVTVAQYMLVFQADGNLVLYKNGGNPIWSTGTQGKGATYAVMQSDGNFVIYAGSTALWSTKTNGANGAQLVLQSDGNLVIYAPTAAWSTKFGLVTAPTSTSTSNNGPGSGICVGVCPPHPLNGNPFSPVGVGTTGLGFPTPGYPGAAF
# Tests used:
# Assay in all cases: glycan array binding signal (z-score within array); higher = stronger binding
# Conditions in all cases: glycan notation: IUPAC condensed, linker removed
# [1] = biological target: GlcNAc(b1-2)Man(a1-3)[GlcNAc(b1-4)][GlcNAc(b1-2)Man(a1-6)]Man(b1-4)GlcNAc(b1-4)GlcNAc
# Summary of the method: (§1)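 Arrays were curated from the Consortium for Functional Glycomics database, 3228 in total, and kept only where the protein sequence was available. Binding is expressed as a within-array Z-score. This score was averaged across arrays of the same protein sequence at different concentrations or buffers and across linkers, and negative values can be read as non-binding.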
# [2] = biological target: GlcNAc(b1-2)Man(a1-3)[GlcNAc(b1-4)][GlcNAc(b1-2)Man(a1-6)]Man(b1-4)GlcNAc(b1-4)[Fuc(a1-6)]GlcNAc
# Summary of the method: as §1
# [3] = biological target: GlcNAc(b1-2)[GlcNAc(b1-4)]Man(a1-3)[GlcNAc(b1-4)][GlcNAc(b1-2)[GlcNAc(b1-6)]Man(a1-6)]Man(b1-4)GlcNAc(b1-4)GlcNAc
# Summary of the method: as §1
# [4] = biological target: GlcNAc(b1-3)Gal(b1-3)GalNAc
# Summary of the method: as §1
# [5] = biological target: GlcNAc(b1-3)Gal(b1-4)GlcNAc
# Summary of the method: as §1
# [6] = biological target: GlcNAc(b1-3)Gal(b1-4)GlcNAc(b1-3)Gal(b1-4)GlcNAc(b1-2)[GlcNAc(b1-3)Gal(b1-4)GlcNAc(b1-3)Gal(b1-4)GlcNAc(b1-6)]Man(a1-6)[GlcNAc(b1-3)Gal(b1-4)GlcNAc(b1-3)Gal(b1-4)GlcNAc(b1-2)Man(a1-3)]Man(b1-4)GlcNAc(b1-4)[Fuc(a1-6)]GlcNAc
# Summary of the method: as §1
# [7] = biological target: GlcNAc(b1-3)Gal(b1-4)GlcNAc(b1-3)Gal(b1-4)GlcNAc(b1-3)Gal(b1-4)GlcNAc(b1-2)[GlcNAc(b1-3)Gal(b1-4)GlcNAc(b1-3)Gal(b1-4)GlcNAc(b1-3)Gal(b1-4)GlcNAc(b1-6)]Man(a1-6)[GlcNAc(b1-3)Gal(b1-4)GlcNAc(b1-3)Gal(b1-4)GlcNAc(b1-3)Gal(b1-4)GlcNAc(b1-2)Man(a1-3)]Man(b1-4)GlcNAc(b1-4)[Fuc(a1-6)]GlcNAc
# Summary of the method: as §1
# [8] = biological target: GlcNAc(b1-3)Gal(b1-4)GlcNAc(b1-3)Gal(b1-4)GlcNAc(b1-3)Gal(b1-4)GlcNAc(b1-3)Gal(b1-4)GlcNAc(b1-2)Man(a1-3)[GlcNAc(b1-3)Gal(b1-4)GlcNAc(b1-3)Gal(b1-4)GlcNAc(b1-3)Gal(b1-4)GlcNAc(b1-3)Gal(b1-4)GlcNAc(b1-2)Man(a1-6)]Man(b1-4)GlcNAc(b1-4)GlcNAc
# Summary of the method: as §1
# [9] = biological target: GlcNAc(b1-3)Gal(b1-4)GlcNAc(b1-3)Gal(b1-4)GlcNAc(b1-3)Gal(b1-4)GlcNAc(b1-3)Gal(b1-4)GlcNAc(b1-2)[GlcNAc(b1-3)Gal(b1-4)GlcNAc(b1-3)Gal(b1-4)GlcNAc(b1-3)Gal(b1-4)GlcNAc(b1-3)Gal(b1-4)GlcNAc(b1-6)]Man(a1-6)[GlcNAc(b1-3)Gal(b1-4)GlcNAc(b1-3)Gal(b1-4)GlcNAc(b1-3)Gal(b1-4)GlcNAc(b1-3)Gal(b1-4)GlcNAc(b1-2)Man(a1-3)]Man(b1-4)GlcNAc(b1-4)[Fuc(a1-6)]GlcNAc
# Summary of the method: as §1
# [10] = biological target: GlcNAc(b1-3)[GlcNAc(b1-6)]GalNAc
# Summary of the method: as §1
# [11] = biological target: Man(a1-2)Man(a1-2)Man(a1-6)[Man(a1-3)]Man
# Summary of the method: as §1
# [12] = biological target: Man(a1-2)Man(a1-3)[Man(a1-2)Man(a1-6)]Man(a1-6)[Man(a1-2)Man(a1-2)Man(a1-3)]Man
# Summary of the method: as §1
# [13] = biological target: Man(a1-3)[Man(a1-6)]Man(b1-4)GlcNAc(b1-4)GlcNAc
# Summary of the method: as §1
# [14] = biological target: Neu5Ac(a2-3)Gal(b1-3)GlcNAc(b1-2)[Neu5Ac(a2-3)Gal(b1-3)GlcNAc(b1-4)]Man(a1-6)[Neu5Ac(a2-3)Gal(b1-3)GlcNAc(b1-2)Man(a1-3)]Man(b1-4)GlcNAc(b1-4)GlcNAc
# Summary of the method: as §1
# [15] = biological target: Neu5Ac(a2-3)Gal(b1-4)[Fuc(a1-3)]GlcNAc
# Summary of the method: as §1
# [16] = biological target: Neu5Ac(a2-3)GalNAc(b1-4)GlcNAc
# Summary of the method: as §1
# [17] = biological target: Neu5Ac(a2-3)[GalNAc(b1-4)]Gal(b1-4)GlcNAc
# Summary of the method: as §1
# [18] = biological target: Neu5Ac(a2-6)Gal(b1-3)GlcNAc(b1-3)[Gal(b1-4)GlcNAc(b1-6)]Gal(b1-4)Glc
# Summary of the method: as §1
# [19] = biological target: Neu5Ac(a2-6)Gal(b1-4)GlcNAc
# Summary of the method: as §1
# [20] = biological target: Neu5Ac(a2-6)Gal(b1-4)GlcNAc(b1-2)Man(a1-3)[Man(a1-6)]Man(b1-4)GlcNAc(b1-4)GlcNAc
# Summary of the method: as §1
# [21] = biological target: Neu5Ac(a2-6)Gal(b1-4)GlcNAc(b1-3)Gal(b1-4)GlcNAc(b1-3)Gal(b1-4)GlcNAc(b1-2)Man(a1-3)[Neu5Ac(a2-6)Gal(b1-4)GlcNAc(b1-3)Gal(b1-4)GlcNAc(b1-3)Gal(b1-4)GlcNAc(b1-2)Man(a1-6)]GalNAc
# Summary of the method: as §1
# [22] = biological target: Neu5Ac(a2-6)Gal(b1-4)GlcNAc(b1-6)[Gal(b1-3)GlcNAc(b1-3)]Gal(b1-4)Glc
# Summary of the method: as §1
# [23] = biological target: Neu5Ac(a2-6)GalNAc(b1-4)GlcNAc6S
# Summary of the method: as §1
# Neu5Ac(b2-6)GalNAc = biological target: Neu5Ac(b2-6)GalNAc
# Summary of the method: as §1
# [24] = biological target: Neu5Gc(a2-3)Gal(b1-4)GlcNAc
# Summary of the method: as §1
binder,measurement,setting,value
B1,glycan array binding signal (z-score),[1],0.686
same,glycan array binding signal (z-score),[2],-0.623
same,glycan array binding signal (z-score),[3],-0.839
same,glycan array binding signal (z-score),[4],0.088
same,glycan array binding signal (z-score),[5],-0.175
same,glycan array binding signal (z-score),[6],1.97
same,glycan array binding signal (z-score),[7],2.12
same,glycan array binding signal (z-score),[8],1.56
same,glycan array binding signal (z-score),[9],1.97
same,glycan array binding signal (z-score),[10],0.522
same,glycan array binding signal (z-score),[11],-0.239
same,glycan array binding signal (z-score),[12],0.07
same,glycan array binding signal (z-score),[13],-0.516
same,glycan array binding signal (z-score),[14],0.118
same,glycan array binding signal (z-score),[15],-0.785
same,glycan array binding signal (z-score),[16],-0.208
same,glycan array binding signal (z-score),[17],-0.447
same,glycan array binding signal (z-score),[18],-0.697
same,glycan array binding signal (z-score),[19],-0.538
same,glycan array binding signal (z-score),[20],0.308
same,glycan array binding signal (z-score),[21],1.99
same,glycan array binding signal (z-score),[22],0.132
same,glycan array binding signal (z-score),[23],0.676
same,glycan array binding signal (z-score),Neu5Ac(b2-6)GalNAc,-0.883
same,glycan array binding signal (z-score),[24],-0.079
